Compound activity as filed in PubChem.
This is a sample that favours compounds with a hit; in the whole collection about 1.3% have one here.
SRC3 inh: inhibits human SRC3 coactivator | Q9Y6Q9 | HEK293 GAL4-SRC3 luciferase reporter, luminescence | inhibition, % at 3.6 µM | 0.17% of 360,000 active | AID 588352;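 active = inhibition above a per-campaign cutoff, the mean of all compounds plus 3 SD, cut at about 60% in these data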;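 also: 0% = DMSO-treated cells and 100% = gossypol-treated cells at 36 µM; higher means less SRC3-driven luciferase light from the GAL4 reporter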
Gli-Sufu antag: blocks Gli-Sufu signaling in a luciferase reporter | Sufu-KO-LIGHT fibroblasts, Gli luciferase reporter luminescence | AID 588413 | inhibition, % at 5 µM | 0.74% of 340,000 active;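 active = inhibition above about 55%, limit read from the data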;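 also: 0% = DMSO-treated cells and 100% = wells with medium but no cells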
NR2F2 inh: inhibitors of human COUP-TFII (NR2F2). inhibition, % at 8.6 µM. HEK293T NGFI-A luciferase reporter, luminescence. 0.7% of 370,000 active;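 active = inhibition above a per-plate cutoff, mean inhibition of test wells between control levels plus 3 SD, cut at about 38% in these data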;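 also: cells cotransfected with COUP-TFII expression vector driving the NGFI-A reporter; 0% = median of COUP-TF2 test wells and 100% = reporter-only cells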
LRH-1 inv ag: NR5A2 inverse agonism in reporter assay; O00482; HEK293T StAR-luciferase reporter, LRH-1 transfected, 24 h; inhibition, % at 3.6 µM; 0.13% of 360,000 active; AID 602396;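 active = inhibition above the mean inhibition of all tested compounds plus 3 SD, cut at about 73% in these data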;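 also: 0% = DMSO wells and 100% = reporter-only cells lacking LRH-1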
NCOA1 inh: inhibits human SRC1 coactivator; AID 588354; inhibition, % at 3.6 µM; HEK293 GAL4-SRC1 luciferase reporter, luminescence; Q15788; 0.12% of 360,000 active;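 active = inhibition above the campaign mean plus 3 SD, with each screening campaign given its own cutoff, cut at about 60% in these data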;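 also: 0% = DMSO treated cells and 100% = gossypol at 36 µM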
SRC2 inh: inhibits human steroid receptor coactivator 2. 0.17% of 370,000 active. AID 651957. Q15596. HEK293 GAL4-SRC2 luciferase reporter, luminescence. inhibition, % at 9 µM;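 active = inhibition above the mean inhibition of all tested compounds plus 3 SD, set per campaign, cut at about 52% in these data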;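 also: 0% = DMSO treated cells and 100% = cells given Gossypol at 36 µM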
Gli-Sufu confirm: confirmation of Gli-SUFU pathway antagonists; Sufu-KO-LIGHT cells, Gli luciferase reporter, luminescence; inhibition, % at 5 µM; shares compounds with Gli-Sufu antag; AID 602428; 40% of 2,500 active;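 active = mean inhibition at 5 µM reaching about 45%, limit read from the data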;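 also: plate controls were DMSO-treated cells for no effect and wells lacking cells for full effect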
SufuKO cytotox: cytotoxicity counter-screen for Gli-SUFU antagonists. shares compounds with Gli-Sufu antag. Sufu-KO-LIGHT cells cytotoxicity, ATP luminescence. cytotoxicity, % at 5 µM. 32% of 2,500 active. AID 651994;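 active = mean cytotoxicity at 5 µM above about 25%, limit read from the data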;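 also: cells exposed to compound overnight for roughly 16 to 18 hours; plate controls were DMSO wells with cells for no effect and medium without cells for full effect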
Wnt3a counter: inhibits Wnt3a reporter, counter-screen for Gli-SUFU antagonists. inhibition, % at 6.25 µM. 20% of 2,500 active. Wnt-LIGHT cells, Wnt3a-driven luciferase reporter, luminescence. AID 651995. shares compounds with Gli-Sufu antag;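 active = mean inhibition above about 25%, limit read from the data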
Active calls of the source: *; · = not tested or not shown.

SMILES	SRC3 inh	Gli-Sufu antag	NR2F2 inh	LRH-1 inv ag	NCOA1 inh	SRC2 inh	Gli-Sufu confirm	SufuKO cytotox	Wnt3a counter
O=C(Nc1c(C(=O)C2CC2)oc2ccccc12)c1ccc(Cl)cc1	1	86*	6	-2	9	12	15	12	-18
CC(C)(C)C1CCC(OC(=O)C[N+]2(C)CCCCC2)CC1 (stereo not drawn)	13	53	1	13	-25	5	33	12	1
CCN(CC)CCCNC(=O)CSc1nc2cccnc2n1C	·	·	-5	·	·	-25	·	·	·
Cc1cc(NC(=O)CSc2ccc(-c3nc4cc(C)c(C)cc4[nH]3)cn2)no1	-80	97*	·	-126	-119	·	21	27*	-206
CCOC(=O)[C@]12CCCCC/C=C\1N(CCc1ccc(Cl)cc1)C(=O)[C@H]2CC(=O)NCc1ccc(C)o1	·	·	-1	·	·	-12	·	·	·
COc1ccc(-c2c(NC(C)=O)n(C)c3ccccc3c2=O)cc1	7	100*	1	8	-10	-20	11	22	-22
COc1ccc(Cn2ccc3ccc(-c4ccc5ccn(Cc6ccc(C#N)cc6)c5c4)cc32)cc1	·	·	-4	·	·	-13	·	·	·
c1ccc(Cc2cc(-c3ccccc3)on2)cc1	-54	96*	-38	-58	-54	-41	-68	19	-144
C[C@@H]1COC(=O)[C@@H](NC(=O)OCC2c3ccccc3-c3ccccc32)C/C=C\C[C@@H](CC(=O)N(CCO)Cc2ccccc2)C(=O)N1	4	75*	10	11	-4	0	70*	21	-4
Brc1ccc(CSc2ccc3nnc(-c4cccnc4)n3n2)cc1	-9	26	-43	13	-13	-8	·	·	·
CC1=C(C(=O)Nc2ccccc2C)C(c2ccc(C)o2)C2=C(CCCC2=O)N1 (stereo not drawn)	3	97*	-3	-11	8	1	15	6	35*
Cc1cccc(Cn2cc(CN3CC(N4CCN(CCOC(=O)c5cc6ccccc6o5)CC4)CS3(=O)=O)nn2)c1 (stereo not drawn)	·	·	8	·	·	-29	·	·	·
O=C(/C=C/c1ccc(S(=O)(=O)N2CCOCC2)cc1)NCc1ccccc1Cl	12	5	7	9	11	14	·	·	·
CCOC(=O)c1cnc(-n2nc(C)cc2C)nc1NCc1ccc2c(c1)OCO2	4	2	14	7	9	-22	·	·	·
COc1ccc(C=C(C(=O)c2ccccc2)C(=O)c2ccccc2)cc1	-73	·	-26	-91	-109	-14	·	·	·
O=S1(=O)c2c(cccc2N2CCSCC2)Oc2ccccc2CN1Cc1cn(Cc2ccc(Cl)cc2)nn1	·	·	15	·	·	2	·	·	·
NS(=O)(=O)c1ccc(CCNCc2cc(Cl)ccc2OCc2ccccc2)cc1	12	56*	22	2	13	2	23	-6	-17
CCCCN1CCN(C(=O)c2cn(C(C)c3ccccc3)nn2)CC1 (stereo not drawn)	·	·	-19	·	·	-14	·	·	·
O=C(NC1CCCCN(Cc2cccc(C(F)(F)F)c2)C1=O)c1cccc([N+](=O)[O-])c1 (stereo not drawn)	·	·	-5	·	·	4	·	·	·
COC(=O)[C@@H](c1ccccc1)N(C)S(=O)(=O)c1cccc(S(=O)(=O)N(C)[C@@H](C(=O)OC)c2ccccc2)c1	27	57*	8	19	2	26	33	33*	22
CC1(C)CC(=O)C=C(N2CCNCC2)C1	10	-1	9	2	12	-21	·	·	·
O=C(CSc1nnc(COc2ccccc2)n1-c1ccc(Cl)cc1)Nc1ccc(OCc2ccccc2)cc1	·	·	-11	·	·	-25	·	·	·
O=Cc1cn(-c2ccccc2)nc1-c1ccccc1	-36	-35	0	-38	-17	-28	·	·	·
NC(=S)N/N=C/c1ncc(C(F)(F)F)cc1Cl	22	53	·	32	19	·	65*	28*	44*
Cc1ccc(NC(=O)Nn2cnnc2)c(C)c1	6	55*	-9	7	8	-25	31	8	10
